Read-out in experiment [1]: Monocyte Chemoattractant Protein-1 (MCP1), CCL2 (gene 6347)
The experiment in a line: BSK_IMphg_MCP1: BioMAP Diversity Plus: IMphg Assay for Monocyte Chemoattractant Protein-1 (MCP1) Biomarker Activity (AID 2284253). The settings on record: primary human endothelial cells with macrophages. The essentials: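 ELISA readout of MCP-1 at 24 hours in IMphg co-cultures of venular endothelial cells and macrophages, normalised to DMSO; parallel cultures stained with sulforhodamine B for overt cytotoxicity.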

Read-out in experiment [2]: Macrophage Inflammatory Protein-1 Alpha (MIP1a), CCL3 (gene 6348)
Kind of experiment: BSK_IMphg_MIP1a: BioMAP Diversity Plus: IMphg Assay for Macrophage Inflammatory Protein-1 Alpha (MIP1a) Biomarker Activity (AID 2284255). To be noted: primary human endothelial cells with macrophages. An outline of the steps:
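MIP-1a protein levels were quantified by ELISA after 24 h treatment of human endothelial cell–macrophage co-cultures, compared with DMSO. Parallel cultures were fixed with TCA and stained with 0.1% SRB to gauge overt cytotoxicity.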

Read-out in experiment [3]: Plasminogen activator inhibitor-1 (PAI1), SERPINE1 (gene 5054)
Kind of experiment: BSK_MyoF_PAI1: BioMAP Diversity Plus: MyoF Assay for Plasminogen activator inhibitor-1 (PAI1) Biomarker Activity (AID 2284256). The settings on record: primary human lung fibroblasts. The essentials: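 Activity reflects increased PAI-1, determined by ELISA and compared with DMSO, in human lung fibroblasts treated for 24 h.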

Read-out in another experiment: CD69, CD69 (gene 969)
The experiment in a line: BSK_IMphg_CD69: BioMAP Diversity Plus: IMphg Assay for CD69 Biomarker Activity (AID 2284257). To be noted: primary human endothelial cells with macrophages. The essentials:
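Readout is ELISA for CD69 in primary human venular endothelial cell/macrophage co-culture, taken at 24 h post-dosing. SRB staining of parallel cultures gauged overt cytotoxicity; signal increase versus DMSO defined activity.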

Read-out in experiment [4]: Eotaxin 3, CCL26 (gene 10344)
Kind of experiment: BSK_BF4T_Eotaxin3: BioMAP Diversity Plus: BF4T Assay for Eotaxin 3 Biomarker Activity (AID 2284258). The settings on record: primary human bronchial epithelial cells with fibroblasts. An outline of the steps: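 ELISA measurement of Eotaxin-3 after 24 h chemical exposure in a bronchial epithelial/dermal fibroblast co-culture, with DMSO as baseline. Parallel SRB staining (0.1% SRB after 10% TCA fixation, 560 nm) flagged overt cytotoxicity.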

Read-out in experiment [5]: Monocyte Chemoattractant Protein-1 (MCP1), CCL2 (gene 6347)
Kind of experiment: BSK_BF4T_MCP1: BioMAP Diversity Plus: BF4T Assay for Monocyte Chemoattractant Protein-1 (MCP1) Biomarker Activity (AID 2284259). To be noted: primary human bronchial epithelial cells with fibroblasts. The essentials: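 MCP-1 ELISA readout taken 24 h after dosing in the BF4T system (bronchial epithelial cells plus dermal fibroblasts). Parallel SRB total-protein staining flagged cytotoxicity; DMSO served as baseline, positive fitting direction.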

Read-out in experiment [6]: Intercellular Adhesion Molecule 1 (ICAM1), ICAM1 (gene 3383)
Kind of experiment: BSK_BF4T_ICAM1: BioMAP Diversity Plus: BF4T Assay for Intercellular Adhesion Molecule 1 (ICAM1) Biomarker Activity (AID 2284260). To be noted: primary human bronchial epithelial cells with fibroblasts. The essentials:
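ICAM-1 levels measured by ELISA after 24 h chemical treatment of bronchial epithelial cell/dermal fibroblast co-cultures, read against DMSO baseline. Overt cytotoxicity checked in parallel cultures by sulforhodamine B staining.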

Read-out in experiment [7]: Interleukin-8 (IL8), CXCL8 (gene 3576)
The experiment in a line: BSK_MyoF_IL8: BioMAP Diversity Plus: MyoF Assay for Interleukin-8 (IL8) Biomarker Activity (AID 2284261). The settings on record: primary human lung fibroblasts. An outline of the steps:
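In this multiplexed primary-cell system, fibroblasts from human lung are treated with chemicals, and IL-8 is detected by ELISA at 24 h, with DMSO serving as the negative reference.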

Read-out in a further experiment: CD90, THY1 (gene 7070)
Kind of experiment: BSK_BF4T_CD90: BioMAP Diversity Plus: BF4T Assay for CD90 Biomarker Activity (AID 2284262). The settings on record: primary human bronchial epithelial cells with fibroblasts. An outline of the steps:
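CD90 levels by ELISA after 24 h treatment of human bronchial epithelial cell/dermal fibroblast cultures, analysed versus DMSO. Overt cytotoxicity checked in parallel cultures by sulforhodamine B staining.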

Read-out in experiment [8]: Interleukin-1 alpha (IL1a), IL1A (gene 3552)
The experiment in a line: BSK_BF4T_IL1a: BioMAP Diversity Plus: BF4T Assay for Interleukin-1 alpha (IL1a) Biomarker Activity (AID 2284264). To be noted: primary human bronchial epithelial cells with fibroblasts. The essentials: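 ELISA read-out of IL-1α from bronchial epithelial cell/dermal fibroblast co-cultures 24 h after compound addition. Increases scored against DMSO negative control. Cytotoxicity monitored by sulforhodamine B staining of parallel cultures.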

Read-out in another experiment: Decorin, DCN (gene 1634)
The experiment in a line: BSK_MyoF_Decorin: BioMAP Diversity Plus: MyoF Assay for Decorin Biomarker Activity (AID 2284265). To be noted: primary human lung fibroblasts. An outline of the steps: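 Lung fibroblast cultures, 24 h chemical exposure. Decorin by ELISA, positive fitting direction, DMSO baseline.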

Read-out in a further experiment: KRT18 (gene 3875)
Kind of experiment: BSK_BF4T_Keratin818: BioMAP Diversity Plus: BF4T Assay for Keratin 818 Biomarker Activity (AID 2284266). The settings on record: primary human bronchial epithelial cells with fibroblasts. An outline of the steps: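 Keratin 8/18 levels quantified by ELISA after 24 h chemical treatment of bronchial epithelial cell/dermal fibroblast co-cultures, fitted in positive direction relative to DMSO. Parallel SRB staining tracks overt cytotoxicity.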

Experiment [9] in a line: BSK_MyoF_SRB: Viability Assessment in the BioMAP Diversity Plus: MyoF Assay (AID 2284267).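 Note: total protein by SRB absorbance in parallel cultures as cytotoxicity measure.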 The settings on record: primary human lung fibroblasts. The essentials: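 Cytotoxicity read-out: after 10% TCA fixation, parallel human lung fibroblast cultures were stained with 0.1% SRB at 24 h post-dosing and read at 560 nm; DMSO served as baseline.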
Read-out in experiment [10]: Matrix Metallopeptidase 1 (MMP1), MMP1 (gene 4312)
The experiment in a line: BSK_BF4T_MMP1: BioMAP Diversity Plus: BF4T Assay for Matrix Metallopeptidase 1 (MMP1) Biomarker Activity (AID 2284270). To be noted: primary human bronchial epithelial cells with fibroblasts. The essentials:
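MMP-1 quantified by ELISA in primary human bronchial epithelial/dermal fibroblast co-cultures, 24 hours post-dosing, with DMSO as baseline; parallel sulforhodamine B staining (560 nm) tracks overt cytotoxicity.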

Read-out in experiment [11]: Matrix Metallopeptidase 3 (MMP3), MMP3 (gene 4314)
Kind of experiment: BSK_BF4T_MMP3: BioMAP Diversity Plus: BF4T Assay for Matrix Metallopeptidase 3 (MMP3) Biomarker Activity (AID 2284271). To be noted: primary human bronchial epithelial cells with fibroblasts. An outline of the steps:
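MMP-3 level read by ELISA after 24 h chemical exposure of bronchial epithelial cell/dermal fibroblast co-cultures, fitted upward relative to DMSO. Parallel cultures stained with 0.1% SRB after TCA fixation gauge overt cytotoxicity.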

Read-out in experiment [12]: Tissue plasminogen activator (tPA), PLAT (gene 5327)
The experiment in a line: BSK_BF4T_tPA: BioMAP Diversity Plus: BF4T Assay for Tissue plasminogen activator (tPA) Biomarker Activity (AID 2284272). To be noted: primary human bronchial epithelial cells with fibroblasts. The essentials: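 tPA level quantified by ELISA at 24 h post-treatment in bronchial epithelial/dermal fibroblast co-cultures, gain of signal scored against DMSO baseline. Parallel cultures stained with 0.1% SRB (560 nm) to flag overt cytotoxicity.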

Read-out in experiment [13]: Plasminogen Activator Inhibitor-1 (PAI1), SERPINE1 (gene 5054)
Kind of experiment: BSK_BF4T_PAI1: BioMAP Diversity Plus: BF4T Assay for Plasminogen Activator Inhibitor-1 (PAI1) Biomarker Activity (AID 2284273). The settings on record: primary human bronchial epithelial cells with fibroblasts. An outline of the steps: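 PAI-1 levels quantified by ELISA 24 h post-dosing in bronchial epithelial cell plus dermal fibroblast cultures. Signal gain referenced to DMSO baseline. Sulforhodamine B total-protein staining of parallel wells checked cytotoxicity.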

Experiment [14] can be described thus: BSK_BF4T_SRB: Viability Assessment in the BioMAP Diversity Plus: BF4T Assay (AID 2284274). To be noted: primary human bronchial epithelial cells with fibroblasts. The essentials:
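Cytotoxicity measured as total protein: cells fixed with 10% TCA, stained with 0.1% SRB, read at 560 nm. Bronchial epithelial/dermal fibroblast co-culture, 24 h after dosing, with positive-direction fitting relative to DMSO.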

Read-out in experiment [15]: urokinase Plasminogen Activator (uPA), PLAU (gene 5328)
Kind of experiment: BSK_BF4T_uPA: BioMAP Diversity Plus: BF4T Assay for urokinase Plasminogen Activator (uPA) Biomarker Activity (AID 2284275). The settings on record: primary human bronchial epithelial cells with fibroblasts. The essentials:
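uPA levels measured by ELISA at 24 hours in BF4T cultures (bronchial epithelial cells plus dermal fibroblasts) and compared with DMSO; cytotoxicity tracked in parallel cultures by sulforhodamine B staining.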

Read-out in experiment [16]: Matrix Metallopeptidase 9 (MMP9), MMP9 (gene 4318)
The experiment in a line: BSK_BF4T_MMP9: BioMAP Diversity Plus: BF4T Assay for Matrix Metallopeptidase 9 (MMP9) Biomarker Activity (AID 2284276). The settings on record: primary human bronchial epithelial cells with fibroblasts. An outline of the steps: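 MMP-9 levels were measured by ELISA after 24 h exposure of bronchial epithelial cell/dermal fibroblast co-cultures, with DMSO as baseline. Parallel cultures were stained with 0.1% SRB after TCA fixation, read at 560 nm, to flag overt cytotoxicity.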

Where “and” joins values, the source holds several entries; their conditions need not be identical. Identical values can stand only once. Calls of active or inactive are those of the source. Rule for the calls: active = hit-call score of the fitted dose curve at least 0.9, where 1 is the maximum; inactive = score below 0.9.

One may read the AC50 as the concentration at which the activity in the assay is half-maximal. As to `OC(C(F)(F)F)(C(F)(F)F)C(O)(C(F)(F)F)C(F)(F)F`, the AC50 was 22.4 µM (active) and 22.6 µM (active) in [1]; 7.09 µM (active) and 53.2 µM (active) in experiment [2]; 53.5 µM (active) in [3]; 18.7 µM (active) and 24.2 µM (active) with CD69, CD69 (gene 969); 15.7 µM (active) and 8.93 µM (active) in experiment [4]; 30 µM (active) and 46.7 µM (active) with Decorin, DCN (gene 1634). Also, the concentration at half-maximal activity (AC50) in [9] is 36.7 µM (active) and 37.8 µM (active); in [13] it was 14.4 µM (active) and 8.31 µM (active). In addition, the outcome in experiment [5] is “inactive”; in experiment [6], “inactive”; in [7], “inactive”; with CD90, THY1 (gene 7070), “inactive”; in [8] it was “inactive”; with KRT18 (gene 3875) it was “inactive”. Further, the outcome in experiment [10], in experiment [11], in [12], in experiment [14], in experiment [15] and in [16] was inactive.

For the origin of these results see PubChem BioAssay (EPA / NIEHS).
